Hits are enriched below; roughly 1.8% of the tested compounds scored in any of these assays.
Fam108B counter: mouse Fam108B serine hydrolase inhibitors, primary screen, counter-screen for RBBP9 inhibitor project, biochemical, fluorescence polarization; recombinant Fam108B, FP-Rh probe fluorescence polarization; inhibition, % at 9.51 µM; actives 0.33% (n = 300,000); AID 1947, 2009;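 active means inhibition above the screen mean inhibition plus 3 SD, computed separately per campaign, cut at about 18% in these data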;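 further: inhibitors lower polarization as less probe binds the enzyme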
LYPLA1 inh: LYPLA1 inhibitors, primary screen, counter-screen for PME1 inhibitor project, biochemical, fluorescence polarization, FP-Rh probe ABPP. Acyl-protein thioesterase 1 (Homo sapiens), O75608. recombinant LYPLA1. inhibition, % at 5.9 µM. actives 0.16% (n = 320,000). AID 2174, 2009;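 active means inhibition above the mean of all tested compounds plus 3 SD, set per campaign, cut at about 14% in these data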;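 further: inhibitors block serine hydrolase probe labeling of LYPLA1 so polarization falls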
LYPLA2 counter: LYPLA2 inhibitors, primary screen, counter-screen for PME1 inhibitor project, biochemical, fluorescence polarization, FP-Rh probe ABPP | Acyl-protein thioesterase 2 (Homo sapiens), O95372 | recombinant LYPLA2 | inhibition, % at 5.9 µM | actives 0.38% (n = 320,000);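 active means inhibition above the screen-wide mean plus 3 SD, limit set per campaign, cut at about 26% in these data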
Target sequence (O95372 whole entry, looked up): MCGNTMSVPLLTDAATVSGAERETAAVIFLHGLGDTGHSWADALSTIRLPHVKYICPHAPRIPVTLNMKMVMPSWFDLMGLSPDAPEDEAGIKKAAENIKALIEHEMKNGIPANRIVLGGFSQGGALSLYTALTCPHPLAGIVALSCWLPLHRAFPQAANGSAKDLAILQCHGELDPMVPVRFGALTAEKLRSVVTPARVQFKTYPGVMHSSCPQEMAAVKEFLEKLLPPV
GSTO1 counter: inhibitors of recombinant GSTO1, primary screen, counter-screen for RBBP9 inhibitor project, biochemical, fluorescence polarization; activity-based probe fluorescence polarization; inhibition, % at 5.96 µM; actives 1.1% (n = 300,000); Glutathione S-transferase omega-1 (Homo sapiens), P78417; AID 1974, 2009;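 active means inhibition above the campaign mean inhibition plus 3 SD, cut at about 35% in these data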
Target sequence (P78417 whole entry, looked up): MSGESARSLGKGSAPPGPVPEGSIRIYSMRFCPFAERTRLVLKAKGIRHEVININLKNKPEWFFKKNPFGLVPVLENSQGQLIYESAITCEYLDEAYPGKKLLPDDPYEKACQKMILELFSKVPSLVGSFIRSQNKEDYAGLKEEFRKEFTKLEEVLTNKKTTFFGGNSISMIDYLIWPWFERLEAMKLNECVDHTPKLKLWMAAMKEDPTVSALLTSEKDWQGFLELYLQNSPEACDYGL
PAD4 FP inh: human PAD4 inhibitors, primary screen, biochemical, fluorescence polarization, 1536-well format. Protein-arginine deiminase type-4 (Homo sapiens), Q9UM07. inhibition, % at 6.36 µM. recombinant PAD4, RCA probe fluorescence polarization. actives 0.41% (n = 330,000). AID 485272, 2010;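 active means percent inhibition above a cutoff equal to the mean of all tested compounds plus 3 SD, cut at about 15% in these data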
PME-1 primary: PME-1 inhibitors via competitive probe labeling, primary screen, biochemical, fluorescence polarization, FP-Rh probe, HTS. recombinant PME-1. AID 2130, 2009. Protein phosphatase methylesterase 1 (Homo sapiens), Q9Y570. inhibition, % at 5.9 µM. actives 0.53% (n = 320,000);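 active means inhibition above the campaign mean of all compounds plus 3 SD, cut at about 26% in these data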;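 further: competitive labeling of PME-1 active site by serine hydrolase directed probe; inhibitors block probe labeling so polarization falls and inhibition rises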
Numbers stand for hits.

Results for N#CCCN1CCN(C2=NC(=O)/C(=C\c3cccs3)S2)CC1 ?
Fam108B counter: inactive; LYPLA1 inh: inactive; LYPLA2 counter: 28.7; GSTO1 counter: inactive; PAD4 FP inh: inactive; PME-1 primary: inactive

Results for C#CCNC(=O)C1=C[C@H](C2CCCCC2)C[C@H](OCCCCO)O1 ?
Fam108B counter: inactive; LYPLA1 inh: inactive; LYPLA2 counter: inactive; GSTO1 counter: inactive; PAD4 FP inh: inactive; PME-1 primary: inactive

How did CCOC(=O)CN1C(=O)/C(=C/c2ccccc2Br)Oc2ccccc21 do in these assays?
Fam108B counter: inactive; LYPLA1 inh: inactive; LYPLA2 counter: inactive; GSTO1 counter: inactive; PAD4 FP inh: inactive; PME-1 primary: inactive

What do the screens show for `Cc1ccc(O)c(N)c1`?
LYPLA1 inh: inactive; LYPLA2 counter: inactive; PAD4 FP inh: inactive; PME-1 primary: inactive

Results for CC(NC(=O)Cn1ncc(Cl)c(Cl)c1=O)C12CC3CC(CC(C3)C1)C2 (configuration not stated) ?
Fam108B counter: inactive; LYPLA1 inh: inactive; LYPLA2 counter: inactive; GSTO1 counter: 37; PAD4 FP inh: inactive; PME-1 primary: inactive

How did COc1cccc(Oc2ccc(S(=O)(=O)N3CCCC3)cc2[N+](=O)[O-])c1 do in these assays?
Fam108B counter: inactive; LYPLA1 inh: inactive; LYPLA2 counter: inactive; GSTO1 counter: inactive; PAD4 FP inh: inactive; PME-1 primary: 26.1

How did O=C(CNc1ccccc1)N/N=C/c1c(O)ccc2ccccc12 do in these assays?
Fam108B counter: inactive; LYPLA1 inh: inactive; LYPLA2 counter: inactive; GSTO1 counter: inactive; PAD4 FP inh: inactive; PME-1 primary: 38.0

What do the screens show for `O=[N+]([O-])c1ccc(NCCNCCOc2nonc2-c2ccccc2)c([N+](=O)[O-])c1`?
Fam108B counter: inactive; LYPLA1 inh: inactive; LYPLA2 counter: inactive; GSTO1 counter: inactive; PAD4 FP inh: inactive; PME-1 primary: inactive

How did Cc1c(CCC(=O)NCCCn2ccnc2)c(=O)oc2c(C)c3oc4c(c3cc12)CCCC4 do in these assays?
Fam108B counter: inactive; LYPLA1 inh: inactive; LYPLA2 counter: inactive; GSTO1 counter: inactive; PAD4 FP inh: inactive; PME-1 primary: inactive

How did COc1cccc(/C=N/Nc2ncnc(Cl)c2N)c1O do in these assays?
Fam108B counter: inactive; LYPLA1 inh: inactive; LYPLA2 counter: inactive; GSTO1 counter: inactive; PAD4 FP inh: inactive; PME-1 primary: inactive

What do the screens show for `COc1cc2c(C#N)c(N3CCN(c4ccccc4OC)CC3)nc(N)c2c(N)n1`?
Fam108B counter: inactive; LYPLA1 inh: inactive; LYPLA2 counter: inactive; GSTO1 counter: inactive; PAD4 FP inh: inactive; PME-1 primary: 72.5

How did CC1=CC(C)(C)Nc2ccc(OC(=O)CN3C(=O)c4ccccc4C3=O)cc21 do in these assays?
Fam108B counter: inactive; LYPLA1 inh: inactive; LYPLA2 counter: inactive; GSTO1 counter: 56; PAD4 FP inh: inactive; PME-1 primary: inactive

What do the screens show for `C=CCOc1ccc(/C=N/NC(=O)c2cc3c(OC)cc(OC)cc3[nH]2)cc1`?
Fam108B counter: inactive; LYPLA1 inh: inactive; LYPLA2 counter: inactive; GSTO1 counter: inactive; PAD4 FP inh: inactive; PME-1 primary: 41

How did COc1ccc(S(=O)(=O)N2CCCCCC2)cc1NC(=O)Cc1cc(OC)c(OC)c(OC)c1 do in these assays?
Fam108B counter: inactive; LYPLA1 inh: inactive; LYPLA2 counter: inactive; GSTO1 counter: inactive; PAD4 FP inh: inactive; PME-1 primary: 57.5

What do the screens show for `N=C1/C(=C\c2coc3ccc(O)cc3c2=O)C(=O)N=C2SC=CN12`?
Fam108B counter: inactive; LYPLA1 inh: inactive; LYPLA2 counter: inactive; GSTO1 counter: 57; PAD4 FP inh: inactive; PME-1 primary: inactive

Results for C=CCc1c(C)nn(CC(=O)O)c1-c1ccccc1 ?
Fam108B counter: inactive; LYPLA1 inh: inactive; LYPLA2 counter: inactive; GSTO1 counter: inactive; PAD4 FP inh: inactive; PME-1 primary: inactive

Results for Cc1ccccc1C(=O)NC1CCN(CC(=O)NCc2ccccc2)CC1 ?
Fam108B counter: inactive; LYPLA1 inh: inactive; LYPLA2 counter: inactive; GSTO1 counter: inactive; PAD4 FP inh: inactive; PME-1 primary: inactive

Results for CCC1CCc2c(sc(NC(=O)C3c4ccccc4Oc4ccccc43)c2C(N)=O)C1 (configuration not stated) ?
Fam108B counter: inactive; LYPLA1 inh: inactive; LYPLA2 counter: inactive; GSTO1 counter: inactive; PAD4 FP inh: inactive; PME-1 primary: inactive

High-throughput results from PubChem.
